TDP1 cell noCPT: qHTS for Inhibitors of human tyrosyl-DNA phosphodiesterase 1 (TDP1): qHTS in cells in absence of CPT; DT40 Tdp1-/- hTDP1 cells, no CPT, ATP luminescence, 48 h; Potency, µM (top dose mostly 46.2 µM), without a hit: top-dose activity change, negative = growth inhibition, most hits filed as inhibitors; 15% of 420,000 active; AID 686978, 2013; further: nearly all actives have a fitted effect of over 55% in size
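Readout: luminescence from CellTiter-Glo after 30 min in the dark at RT. Cells: DT40 Tdp1-/- with stable hTDP1, 400/well. Exposure: compounds alone, ≥48 hr, 37 °C.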
KAT2A inh: qHTS Assay for Inhibitors of GCN5L2 | 0.21% of 390,000 active | AID 504327, 2011 | GCN5L2 HAT assay, ThioGlo1 CoA-SH fluorescence | Histone acetyltransferase KAT2A (Homo sapiens), Q92830 | Potency, µM (highest dose often 58.9 µM), inactives show at the highest dose activity change, negative = inhibition, usual class: inhibitors
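qHTS, 1536-well. 20nM enzyme, pH 7.5 HEPES/EDTA/Tween-20 buffer; 15 min compound preinc., RT. Start: 75uM H3(1-25), 70uM AcCoA, 50uM ThioGlo1. Read Ex340/Em540 at t=0 (autofluorescence flag) and t=20 min.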
TDP1 cell CPT: qHTS for Inhibitors of human tyrosyl-DNA phosphodiesterase 1 (TDP1): qHTS in cells in presence of CPT | Potency, µM (doses to about 46.2 µM), for the others: at the highest dose activity change, negative = growth inhibition, hits mostly inhibitors | chicken DT40 Tdp1-/-;hTDP1 cells + 20 nM CPT, ATP luminescence, 48 h | 12% of 420,000 active; further: nearly all actives have a fitted effect of over 55% in size
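Chicken DT40 Tdp1-/- cells complemented with human TDP1, 400 cells/well, exposed to compounds plus 20 nM camptothecin for at least 48 h at 37 C; viability read as ATP content by CellTiter-Glo luminescence.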
PLK1 PBD inh: qHTS for Inhibitors of PLK1-PDB (polo-like kinase 1 - polo-box domain): Primary Screen | Plk1 PBD binding of FITC phosphopeptide, fluorescence polarization | Potency, µM, without a hit: max response, negative = inhibition, most hits filed as inhibitors | 2.8% of 360,000 active; further: series mostly up to about 57 µM; nearly all actives have a fitted effect of over 65% in size
TDP1 inh: qHTS Assay for Inhibitors of Tyrosyl-DNA Phosphodiesterase (TDP1); Potency, µM (highest dose often 130 µM), for the others: top-dose activity change, negative = inhibition, hits mostly inhibitors; recombinant TDP1, AlphaScreen DNA substrate cleavage; 0.28% of 350,000 active; further: nearly all actives have a fitted effect of over 40% in size
Target sequence (Q9NUW8 whole entry, looked up): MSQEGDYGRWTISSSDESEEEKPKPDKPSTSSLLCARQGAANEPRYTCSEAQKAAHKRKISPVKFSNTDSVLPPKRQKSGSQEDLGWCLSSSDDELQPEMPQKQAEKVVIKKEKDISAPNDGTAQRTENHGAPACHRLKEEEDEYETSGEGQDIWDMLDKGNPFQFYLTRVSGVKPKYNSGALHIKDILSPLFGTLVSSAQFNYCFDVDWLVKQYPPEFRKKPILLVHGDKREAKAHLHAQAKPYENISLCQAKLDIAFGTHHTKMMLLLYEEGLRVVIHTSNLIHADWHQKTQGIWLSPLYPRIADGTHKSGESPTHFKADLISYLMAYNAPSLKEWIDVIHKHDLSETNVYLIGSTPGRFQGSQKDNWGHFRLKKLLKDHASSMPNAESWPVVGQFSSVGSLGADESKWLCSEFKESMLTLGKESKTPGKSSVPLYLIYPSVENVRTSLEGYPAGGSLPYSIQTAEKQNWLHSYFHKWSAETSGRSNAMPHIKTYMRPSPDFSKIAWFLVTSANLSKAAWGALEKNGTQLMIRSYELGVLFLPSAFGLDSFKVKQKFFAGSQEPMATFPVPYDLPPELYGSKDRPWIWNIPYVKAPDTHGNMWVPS
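Recombinant E. coli-expressed Tdp1 (1 nM) preincubated with compound 15 min at RT, then 5'-biotin/3'-phosphotyrosine-FITC DNA substrate (15 nM) added for 5 min. AlphaScreen beads (10 ug/ml) added, 10 min RT; tyrosine-FITC cleavage read as signal loss.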
VDR inhibitor: Inhibitors of the vitamin D receptor (VDR): qHTS; Vitamin D3 receptor (Homo sapiens), P11473; VDR-SRC2-3 peptide fluorescence polarization, 2 h; Potency, µM, for inactives: max response, negative = inhibition, usual class: inhibitors; 0.93% of 400,000 active; AID 504847, 2011
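Reagent solutions, kept cold and dark, are dispensed first; compounds are then pinned in at 23 nl, plates briefly spun, and incubated 2 h at ambient temperature. Inhibition of VDR–SRC2-3 peptide binding is read by fluorescence polarization.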
* marks the source's active call; other numbers are inactive results; ? = inconclusive; . = no result shown; ! = repeats disagree; [ ] = remark or other dose. This is a sample that favours compounds with a hit; in the whole collection about 18% have one here. The call rests on the fitted dose curve; in most records, active means well fitted curve in the direction sought with a large enough effect; inconclusive means small, poorly fitted or top-dose-only effect, or another doubt; inactive means no such curve, though single readings can be large; an effect the other way counts as inactive or inconclusive. On the % scale 0 is the no-effect control and ±100 the full control effect; potency means the concentration at half of the fitted maximal effect.

SMILES	TDP1 cell noCPT	KAT2A inh	TDP1 cell CPT	PLK1 PBD inh	TDP1 inh	VDR inhibitor
CC(=O)NCCNc1cc(-c2ccccc2CN(C)C)ncn1	-4%	1%	1%	.	.	-13%
O=c1c2ccccc2ncn1Cc1ccco1	-7%	0%	-25%	-9%	4%	-6%
COc1cccc(NC(=O)CSc2nc(C3CC3)nc3ccccc23)c1	-9%	-10%	1%	-6%	0%	-1%
CC(C)(C)c1ccc(-c2nc3n(c(=O)c2C#N)CCS3)cc1	?	1%	14%	-11%	-1%	-2%
COc1ccc(Cl)cc1NC(=O)c1c(NCc2ccc(C)o2)sc2c1CCCC2	21µM*	-21%	?	.	2%	-14%
O=C[C@H](O)[C@@H](O)[C@H](O[C@H]1O[C@H](CO)[C@@H](O[C@H]2O[C@H](CO)[C@@H](O)[C@H](O)[C@H]2O)[C@H](O)[C@H]1O)[C@H](O)CO	-2%	.	-6%	.	.	.
CCn1c(SC)nc2c([nH]c3ccccc32)c1=O	4%	2%	-22%	.	1%	1%
CCCc1nc2cc(C)c(Br)c(C)n2c1Cc1ccsc1	18µM*	.	12µM*	-6%	.	.
O=C(CSc1ccc(Cl)cc1)Nc1ccc(N2CCN(C(=O)c3ccc(Cl)cc3)CC2)cc1	15µM*	-15%	18µM*	-23%	-6%	11%
Cc1ccc(-n2nnnc2CNC(=O)c2cc(C(F)(F)F)cc(C(F)(F)F)c2)cc1C	16µM*	-6%	?	.	0%	13%
CCOC(=O)N1CCC(N(CCOC)C(=O)Nc2ccc(Cl)c(Cl)c2)CC1	10µM*	-2%	18µM*	-2%	-1%	20%
Cc1ccc(S(=O)(=O)NN=CC2(c3ccccc3)CC2)cc1	-29%	.	-18%	4%	.	.
COc1ccccc1-n1c(-c2ccc(Cl)cc2)c[nH]c1=S	21µM*	-9%	23µM*	-4%	2%	-25%
O=C1OC(c2ccc(F)cc2)=C/C1=C\c1ccc(O)cc1	?	-12%	-3%	-29%	2%	-10%
CN(C)c1ccc(/C=C/c2ccc3cc(N)ccc3n2)cc1	3.2µM*	.	7.1µM*	.	.	.
COC(=O)Cc1ccc(NC(=S)NCCC(C)C)cc1	-7%	-7%	-2%	-11%	3%	-8%
Cc1ccc(N2CC(NC(=O)c3ccc(S(=O)(=O)N4CCCC4)cc3)CC2=O)cc1C (stereo not drawn)	18µM*	3%	?	.	5%	-2%
O=C(NCc1cccc(Br)c1)C1CC(c2cc(C(F)(F)F)cc(C(F)(F)F)c2)=NO1 (stereo not drawn)	-7%	.	-33%	-15%	.	-7%
CC(=O)NC(c1ccccc1)c1nc(-c2cc3ccccc3o2)cs1 (stereo not drawn)	?	.	23µM*	-8%	.	.
CC(C(N)=O)N1C(=O)NC2(CCCc3ccccc32)C1=O (stereo not drawn)	-16%	-2%	4%	-8%	-8%	-6%
COc1ccc(S(=O)(=O)Nc2cc3c4c(c2)CCC(=O)N4CCC3)cc1C	?	4%	16µM*	-8%	-1%	10%
CC1CCc2nc(/C(C#N)=C/c3ccncc3)sc2C1 (stereo not drawn)	?	-7%	18µM*	-1%	9%	-21%
CCN1C(=O)[C@H]2[C@@H](c3ccc(C(F)(F)F)cc3)N[C@]3(CCCN(Cc4ccco4)C3=O)[C@H]2C1=O	16µM*	.	23µM*	-7%	.	.
CCCN1Cc2cccc(C(=O)NCCc3cccc(C)c3)c2C1=O	?	20%	?	-4%	.	-15%

Screening results from PubChem BioAssay.
